Most compounds without a hit are left out; they make up all but 21% or so of the library.
Shiga inhibitor = inhibitors of Shiga toxin in Vero cells. actives 9.2% (n = 290,000). Vero cells, Shiga toxin protein synthesis inhibition reporter. inhibition, % at 38.7 µM; in the data active means inhibition mostly above about 28%, no sharp cut-off; inactive means mostly below about 43%; further: 0% is about no effect
Pf growth 48h = inhibits P. falciparum growth in the first generation, 48 h; Potency, µM (highest dose often 28.7 µM), inactives show at the top dose activity change, negative = inhibition, usual class: inhibitors; actives 5.9% (n = 310,000); P. falciparum luciferase growth in erythrocytes, 48 h; AID 504832; further: potency means the concentration at half of the fitted maximal effect; on the % scale 0 is the no-effect control and ±100 the full control effect
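Compounds are pin-transferred into medium, infected erythrocytes (2% hematocrit, 0.1% parasitemia final) are added, and plates sit one parasite generation at 37 C in 5% CO2. Detection reagent is then added and luminescence measured.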
HCMV antiviral = inhibitors of human cytomegalovirus | HFF cells, HCMV-luciferase reporter, 72 h; active compounds read low | activity change, negative = inhibition, % at 57.5 µM | actives 4.5% (n = 410,000) | AID 1259415; in the data active means activity change below about -60%; inconclusive means no clear call, values can overlap the other calls; inactive means above about -39%; further: on the % scale 0 is the no-effect control and ±100 the full control effect
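Inhibition of viral replication was scored as loss of reporter luminescence in HFFs infected with HCMV-luciferase (MOI 1 PFU/cell) for 72 h; compounds tested at 2 doses, normalized to buffer and Salinomycin controls.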
CHX counter = counter-screen for Shiga toxin inhibitors: cycloheximide protein synthesis inhibition. cell reporter, cycloheximide protein synthesis inhibition counterscreen. max response, %. actives 12% (n = 300,000). AID 2314; in the data active means max response mostly above about 13%, no sharp cut-off; inactive means mostly below about 14%; further: read at 38.3 µM for the half of the compounds with a filed dose; 0% is about no effect
HCV inhibitor = blocks hepatitis C virus; Huh7.5.1 HCVcc-Cre infection, luciferase reporter, 44 h; Potency, µM (highest dose often 41.8 µM), for the others: at the highest dose activity change, negative = inhibition, usual class: inhibitors; AID 651820; actives 3.4% (n = 340,000); further: potency means the concentration at half of the fitted maximal effect; on the % scale 0 is the no-effect control and ±100 the full control effect
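Cells seeded at 1,000/well and cultured 4 h, then compounds added followed by HCVcc-Cre virus (~0.5 moi). After 44 h further culture, luciferase substrate was added, plates held 15 min at room temperature, and luminescence read for 15 sec.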
Pf growth 96h = inhibits malaria parasite growth, 96 h; P. falciparum luciferase reporter growth, 96 h; Potency, µM (titrated, usually from 28.7 µM), without a hit: at the highest dose activity change, negative = inhibition, hits mostly inhibitors; actives 6.9% (n = 320,000); further: potency means the concentration at half of the fitted maximal effect; on the % scale 0 is the no-effect control and ±100 the full control effect
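Infected RBCs, 2% Hct / 0.05% parasitemia final; luciferase-reporter P. falciparum; cpd 96 h, 37 C, 5% CO2; luciferase detection reagent; luminescence.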
* = called active by the depositor; u = inconclusive; x = no result shown; [ ] = another dose, or the depositor's remark. Unless noted, the call rests on the fitted dose curve; in most records, active means well fitted inhibition curve with a large enough effect; inconclusive means small, poorly fitted or top-dose-only effect, or another doubt; inactive means no such curve, though single readings can be large or run the other way.

SMILES	Shiga inhibitor	Pf growth 48h	HCMV antiviral	CHX counter	HCV inhibitor	Pf growth 96h
O=C(CNS(=O)(=O)c1ccc2ccccc2c1)OCc1nnc(-c2ccccc2)o1	22	x	28	32*	17%	97%
COc1ccc2c(c1)CC(C(=O)Nc1c(C)cc(C)cc1C)CO2 (centres undefined)	x	x	-7	x	x	x
Nc1ccc2nc(-c3cccs3)[nH]c2c1	52*	-68%	-39	20*	u	-8%
Cc1cccc(-c2ccc3c(c2)C2CC3CCN2)c1 (centres undefined)	x	x	-11	x	-5%[8.37 µM]	x
O=C(CSc1cn[nH]n1)Nc1nc2ccccc2s1	53*	47%	90	27*	-20%	4%
Cn1c(=O)cc(OCC(=O)NCc2ccccn2)c2ccccc21	-5	2%	120	5	4%	x
CCCCNC(=O)c1ccc2c(SCC(=O)O)c3c(nc2c1)CCCC3	1	0%	7	-4	-23%	u
O=C(NC12CC3CC(CC(C3)C1)C2)OCCNC1CCCCC1	-11	u	u	0	9%	10µM*
COc1ccc(-n2ncc3c2CC(C)(C)CC3NC(=O)c2cnc(C)cn2)cc1 (centres undefined)	-3	0%	-64*	11	-1%	u
CCOC(=O)N1CCN(C(=O)C(C)N(c2ccc(Oc3ccccc3)cc2)S(C)(=O)=O)CC1 (centres undefined)	-2	12µM*	-65*	-1	u	u
COc1ccc(CC2C(=O)Nc3ccc(Br)cc32)cc1OC (centres undefined)	x	x	-20	x	x	x
COc1ccc(N=Cc2c(O)ccc3ccccc23)cc1	25	10%	-39	12	23%	14%
COc1cc(C2C(C#N)=C(C)NC3=C2C(=O)CC(C)(C)C3)cc(OC)c1O (centres undefined)	3	-25%	-61*	11	-21%	28%
NS(=O)(=O)c1ccc(CCNC(=O)CSc2nc3ccsc3c(=O)n2C2CC2)cc1	21	-6%	-8	-1	-1%	50%
CCOC(=O)C(NC(=O)c1ccccc1F)(Nc1cc(C)on1)C(F)(F)F (centres undefined)	-9	10%	-94*	-1	11%	u
CCOc1cc(/C=N/NC(=O)Cc2ccc(C(F)(F)F)cc2[N+](=O)[O-])c(Br)cc1OC	-25	34%	-21	-2	u	17%
COc1ccc(CC(=O)Nc2cccc(C(C)=O)c2)cc1S(=O)(=O)N1CCOCC1	x	-13%	46	x	-5%	-19%
O=C(NCc1cccs1)c1csc2c1CCCCC2	19	35%	-35	21*	4%	u
CC(=O)Nc1ccc2c(c1)nc(C)n2Cc1ccccc1	x	5%	-3	-4	12%	0.41µM*
CCOc1ccc2noc3c2c1C(=O)c1ccccc1-3	27	25%	-6	15	16%	60%
CC(=O)Oc1ccc2c(c1)O/C(=C\c1ccncc1)C2=O	7	-15%	x	2	7%	u
COc1ccc(-c2nc3n(n2)C(c2ccc(O)cc2)C(C(=O)Nc2cccnc2)=C(C)N3)cc1OC (centres undefined)	x	x	-3	x	x	x
CCc1cccc(CC)c1NC(=O)c1c(C)oc2ccc(O)c(CN3CCN(C)CC3)c12	x	x	6	x	x	x
Cc1noc(C)c1NC(=O)Nc1cccc2c1O[C@@H](CN(C)Cc1ccc3c(c1)OCO3)[C@@H](C)CN([C@H](C)CO)C2=O	x	x	10	x	11%	x
CCCOc1ccc(-c2nnc(-c3ccncc3)o2)cc1	84*	129%	23	21*	11µM*	u
O=C(O)C(C(=O)/C=C/c1ccco1)=C1SCCS1	74*	68%	u	27*	20%	59%
COc1ccc2cc(C(=O)/C=C/c3cc(OC)c(OC)c(OC)c3)ccc2c1	12	u	-15	17	u	u
COc1cc(CCC(=O)N2CCN(c3ccc(N4CCOCC4)nn3)CC2)cc(OC)c1OC	-11	x	x	-10	x	7.4µM*

Compound activity deposited in PubChem by National Center for Advancing Translational Sciences (NCATS).
